According to the supplement of paper PMC10849652:
About 7,900 targets were measured; listed, in parts, are those with a hit and a random draw of the rest. About 0.6% of all pairs of compound and target were hits.

Columns and labels:
Test in all cases: log2 fold change, soluble protein after heating vs DMSO (PISA); higher = thermal stabilisation; K562 cells, 10 uM, 30 min; active = over 0.2 and 3.5 SD of the protein, either way, in both replicates (recomputed)
[1] = compound: Cc1ccc(NC(=O)c2ccc(CN3CC[C@H](N(C)C)C3)c(C(F)(F)F)c2)cc1Nc1nccc(-c2cncnc2)n1 [bafetinib]
Summary of the method: (§1)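 K562 cells at 2×10^6 cells/mL were treated with 10 μM compound for 30 min. Aliquots were heated for 3 min across 48°C-58°C, pooled, and extracted in PBS with 0.5% NP-40 at 4°C; soluble protein was the supernatant after 21,000xg for 90 min. Soluble protein was quantified by TMTpro 16plex LC-MS/MS with channel sums equalised, and reported as log2 fold change in thermal stability against DMSO controls, with values from duplicates.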

[2] = compound: Cc1cccc(CC(=O)N2CCc3c2ccc(-c2cn(C)c4ncnc(N)c24)c3F)n1
Summary of the method: as §1

[3] = compound: Cc1cn(-c2cc(NC(=O)c3ccc(C)c(Nc4nccc(-c5cccnc5)n4)c3)cc(C(F)(F)F)c2)cn1 [nilotinib]
Summary of the method: as §1

[4] = compound: Cc1nc(Nc2n[nH]c3c2CN(C(=O)N[C@H](CN(C)C)c2ccccc2)C3(C)C)c2sccc2n1
Summary of the method: as §1

[5] = compound: Cc1nc(Nc2ncc(C(=O)Nc3c(C)cccc3Cl)s2)cc(N2CCN(CCO)CC2)n1 [dasatinib]
Summary of the method: as §1

[6] = compound: Cc1ncc(-c2ccnc(Nc3ccc(S(C)(=O)=O)cc3)n2)n1C(C)C
Summary of the method: as §1

[7] = compound: Cn1cc(-c2ccc3c(c2)CCN3C(=O)Cc2cccc(C(F)(F)F)c2)c2c(N)ncnc21
Summary of the method: as §1

[8] = compound: Cn1cc(-c2ccc3nnc(C(F)(F)c4ccc5ncccc5c4)n3n2)cn1
Summary of the method: as §1

[9] = compound: Cn1cncc1[C@@](N)(c1ccc(Cl)cc1)c1ccc2c(c1)c(-c1cccc(Cl)c1)cc(=O)n2C [tipifarnib]
Summary of the method: as §1

[10] = compound: FC(F)(F)c1ccc(/C=C/c2nc(COc3ccc(CCCCn4ccnn4)cc3)co2)cc1 [mubritinib]
Summary of the method: as §1

Measured: log2 fold change

FBXO7 (UniProt Q9Y3I1)
inactive: [1] -0.026 | [2] -0.006 | [3] 0.003 | [4] 0.059 | [5] -0.102 | [6] 0 | [7] 0.065 | [8] -0.002 | [9] 0.072 | [10] 0.07

HBZ, A0A494C057
inactive: [1] -0.015 | [3] 0.171 | [4] -0.035 | [6] 0.127 | [10] -0.08

GOLGA8R (UniProt I6L899)
inactive: [1] -0.095 | [2] -0.021 | [5] -0.074 | [7] 0.189 | [8] 0.126 | [9] 0.287

HSPA2 (UniProt P54652)
inactive: [1] -0.08 | [3] 0.024 | [4] 0.031 | [6] -0.013 | [8] 0.003 | [10] -0.067

FIZ1 (UniProt Q96SL8)
inactive: [2] -0.092 | [3] -0.09 | [4] 0.065 | [5] -0.026 | [6] -0.213 | [7] -0.137 | [10] -0.191

IFITM3 (UniProt Q01628)
inactive: [1] -0.073 | [3] 0.07 | [4] -0.2 | [5] -0.076 | [6] -0.01 | [7] 0.049 | [8] -0.149 | [9] 0.113 | [10] -0.157

ICMT (UniProt O60725)
inactive: [1] -0.103 | [3] 0.049 | [4] 0.17 | [5] 0.065 | [6] -0.003 | [8] 0.113 | [9] 0.107 | [10] 0.284

IDH3A isoform 2 (UniProt P50213)
inactive: [1] 0.004 | [3] 0 | [4] 0.001 | [6] -0.057 | [7] 0.128

GAB2 (UniProt Q9UQC2)
inactive: [2] 0 | [5] -0.599 | [7] 0.002 | [8] 0 | [9] 0.175 | [10] 0.075

HS1BP3 (UniProt Q53T59)
Chain of UniProt Q53T59 (Q53T59 whole entry, looked up): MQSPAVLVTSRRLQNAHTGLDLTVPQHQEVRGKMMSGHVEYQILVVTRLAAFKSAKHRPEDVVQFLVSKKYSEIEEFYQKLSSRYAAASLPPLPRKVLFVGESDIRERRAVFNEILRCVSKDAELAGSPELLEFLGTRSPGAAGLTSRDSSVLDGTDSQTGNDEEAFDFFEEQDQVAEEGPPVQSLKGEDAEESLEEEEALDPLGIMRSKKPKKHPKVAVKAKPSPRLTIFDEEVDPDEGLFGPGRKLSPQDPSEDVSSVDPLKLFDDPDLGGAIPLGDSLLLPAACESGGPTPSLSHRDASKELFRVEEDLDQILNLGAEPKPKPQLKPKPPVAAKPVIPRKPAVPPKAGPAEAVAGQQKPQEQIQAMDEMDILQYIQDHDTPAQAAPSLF
inactive: [1] -0.022 | [3] -0.023 | [4] -0.104 | [5] -0.047 | [6] -0.029 | [7] 0.062 | [8] -0.067 | [9] -0.038

FYB1 isoform 3 (UniProt O15117)
inactive: [1] -0.019 | [2] -0.071 | [3] -0.036 | [4] -0.026 | [5] -0.021 | [6] -0.077 | [8] -0.156 | [9] -0.025 | [10] 0.085

GPS2 (UniProt Q13227)
inactive: [1] -0.157 | [3] 0 | [4] -0.045 | [6] -0.074 | [8] 0.02 | [9] -0.033 | [10] -0.059

FIBP (UniProt O43427)
inactive: [1] -0.096 | [2] -0.093 | [5] -0.201 | [7] 0.118 | [8] -0.06 | [9] -0.029 | [10] 0.134

IGF2 isoform 3 (UniProt P01344)
inactive: [5] 0.019

FMR1 (UniProt Q06787)
inactive: [2] -0.146 | [7] -0.224 | [8] -0.028 | [9] -0.129 | [10] -0.175

GSE1 (UniProt Q14687)
inactive: [1] 0.305 | [3] 0.034 | [4] 0.004 | [5] -0.453 | [6] -0.096 | [7] -0.009 | [8] 0.012

GBE1 (UniProt Q04446)
inactive: [1] 0.067 | [5] -0.275 | [7] -0.004 | [8] 0.059 | [9] -0.608 | [10] 0.181

GBA2 (UniProt Q9HCG7)
Chain of UniProt Q9HCG7 (Q9HCG7 whole entry, looked up): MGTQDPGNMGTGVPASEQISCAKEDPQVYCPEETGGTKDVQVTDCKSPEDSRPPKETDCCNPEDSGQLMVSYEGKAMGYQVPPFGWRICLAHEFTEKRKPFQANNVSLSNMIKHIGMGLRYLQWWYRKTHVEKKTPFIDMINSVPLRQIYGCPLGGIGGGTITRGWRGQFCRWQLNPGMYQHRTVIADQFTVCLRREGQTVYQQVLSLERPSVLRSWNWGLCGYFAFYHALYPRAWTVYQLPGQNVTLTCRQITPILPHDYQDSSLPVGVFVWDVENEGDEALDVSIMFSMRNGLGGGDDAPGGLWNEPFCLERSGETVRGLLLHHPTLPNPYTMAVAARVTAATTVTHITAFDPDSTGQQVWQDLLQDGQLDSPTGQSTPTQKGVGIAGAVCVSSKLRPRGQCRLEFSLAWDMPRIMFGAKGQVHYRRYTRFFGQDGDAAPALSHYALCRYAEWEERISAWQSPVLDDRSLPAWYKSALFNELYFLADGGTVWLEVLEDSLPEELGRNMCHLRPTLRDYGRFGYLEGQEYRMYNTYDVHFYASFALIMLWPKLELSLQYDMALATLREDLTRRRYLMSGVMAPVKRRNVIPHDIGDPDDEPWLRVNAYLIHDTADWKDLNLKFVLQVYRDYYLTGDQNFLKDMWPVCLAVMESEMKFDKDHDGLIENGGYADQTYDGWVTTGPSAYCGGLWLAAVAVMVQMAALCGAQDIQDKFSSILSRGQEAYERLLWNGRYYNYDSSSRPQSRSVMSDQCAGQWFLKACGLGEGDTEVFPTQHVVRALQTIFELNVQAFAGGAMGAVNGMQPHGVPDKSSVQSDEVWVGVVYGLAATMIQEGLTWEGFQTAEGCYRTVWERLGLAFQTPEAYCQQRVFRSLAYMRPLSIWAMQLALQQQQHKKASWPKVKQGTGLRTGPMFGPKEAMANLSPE
inactive: [1] 0.045 | [3] -0.057 | [4] -0.061 | [5] -0.144 | [6] 0.007 | [7] 0.138 | [9] 0.091 | [10] 0.234

GDE1 (UniProt Q9NZC3)
Chain of UniProt Q9NZC3 (Q9NZC3 whole entry, looked up): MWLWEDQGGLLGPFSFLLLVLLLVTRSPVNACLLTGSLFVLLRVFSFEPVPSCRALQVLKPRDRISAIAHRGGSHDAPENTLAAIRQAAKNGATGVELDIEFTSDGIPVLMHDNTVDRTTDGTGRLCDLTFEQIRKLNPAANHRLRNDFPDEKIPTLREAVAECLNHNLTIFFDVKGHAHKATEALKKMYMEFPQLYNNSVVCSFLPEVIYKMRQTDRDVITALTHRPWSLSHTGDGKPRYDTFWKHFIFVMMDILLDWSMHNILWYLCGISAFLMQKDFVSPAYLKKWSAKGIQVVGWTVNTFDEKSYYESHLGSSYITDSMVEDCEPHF
inactive: [1] 0.081 | [3] 0.03 | [4] 0.054 | [5] 0.028 | [6] -0.032 | [7] 0.106 | [8] -0.029 | [9] -0.001 | [10] 0.01

GNL3 (UniProt Q9BVP2)
Chain of UniProt Q9BVP2 (Q9BVP2 whole entry, looked up): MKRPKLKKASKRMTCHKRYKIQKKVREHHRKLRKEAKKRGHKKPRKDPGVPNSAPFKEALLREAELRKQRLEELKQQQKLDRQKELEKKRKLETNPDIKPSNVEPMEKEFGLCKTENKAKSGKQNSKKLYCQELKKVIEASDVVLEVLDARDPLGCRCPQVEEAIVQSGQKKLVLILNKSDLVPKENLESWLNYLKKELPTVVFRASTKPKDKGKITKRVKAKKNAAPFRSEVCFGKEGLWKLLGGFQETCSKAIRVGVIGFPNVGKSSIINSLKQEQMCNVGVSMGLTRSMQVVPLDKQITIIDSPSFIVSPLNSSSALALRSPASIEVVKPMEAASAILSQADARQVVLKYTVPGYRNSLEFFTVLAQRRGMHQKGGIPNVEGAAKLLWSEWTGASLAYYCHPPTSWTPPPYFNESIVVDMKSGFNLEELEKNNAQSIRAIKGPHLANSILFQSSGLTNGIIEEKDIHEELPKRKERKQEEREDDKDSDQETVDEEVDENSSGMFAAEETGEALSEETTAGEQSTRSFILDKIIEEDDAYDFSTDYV
inactive: [1] -0.038 | [2] -0.078 | [3] -0.007 | [4] 0.011 | [5] -0.031 | [6] 0.056 | [7] 0.069 | [10] 0.134

HSPA8 (UniProt E9PN89)
inactive: [1] -0.04 | [2] -0.338 | [3] -0.12 | [4] 0.041 | [6] -0.123 | [7] -0.063 | [9] 0.122 | [10] 0.004

GOLGA6B (UniProt A6NDN3)
inactive: [1] -0.087 | [2] -0.042 | [3] -0.183 | [4] 0.02 | [6] 0.02 | [10] 0.146

H3-3A (UniProt P84243)
inactive: [1] -0.046 | [3] -0.038 | [4] -0.123 | [5] -0.133 | [6] -0.067 | [7] 0.08 | [9] -0.261 | [10] 0.236

GAK (UniProt O14976)
Chain of UniProt O14976 (O14976 whole entry, looked up): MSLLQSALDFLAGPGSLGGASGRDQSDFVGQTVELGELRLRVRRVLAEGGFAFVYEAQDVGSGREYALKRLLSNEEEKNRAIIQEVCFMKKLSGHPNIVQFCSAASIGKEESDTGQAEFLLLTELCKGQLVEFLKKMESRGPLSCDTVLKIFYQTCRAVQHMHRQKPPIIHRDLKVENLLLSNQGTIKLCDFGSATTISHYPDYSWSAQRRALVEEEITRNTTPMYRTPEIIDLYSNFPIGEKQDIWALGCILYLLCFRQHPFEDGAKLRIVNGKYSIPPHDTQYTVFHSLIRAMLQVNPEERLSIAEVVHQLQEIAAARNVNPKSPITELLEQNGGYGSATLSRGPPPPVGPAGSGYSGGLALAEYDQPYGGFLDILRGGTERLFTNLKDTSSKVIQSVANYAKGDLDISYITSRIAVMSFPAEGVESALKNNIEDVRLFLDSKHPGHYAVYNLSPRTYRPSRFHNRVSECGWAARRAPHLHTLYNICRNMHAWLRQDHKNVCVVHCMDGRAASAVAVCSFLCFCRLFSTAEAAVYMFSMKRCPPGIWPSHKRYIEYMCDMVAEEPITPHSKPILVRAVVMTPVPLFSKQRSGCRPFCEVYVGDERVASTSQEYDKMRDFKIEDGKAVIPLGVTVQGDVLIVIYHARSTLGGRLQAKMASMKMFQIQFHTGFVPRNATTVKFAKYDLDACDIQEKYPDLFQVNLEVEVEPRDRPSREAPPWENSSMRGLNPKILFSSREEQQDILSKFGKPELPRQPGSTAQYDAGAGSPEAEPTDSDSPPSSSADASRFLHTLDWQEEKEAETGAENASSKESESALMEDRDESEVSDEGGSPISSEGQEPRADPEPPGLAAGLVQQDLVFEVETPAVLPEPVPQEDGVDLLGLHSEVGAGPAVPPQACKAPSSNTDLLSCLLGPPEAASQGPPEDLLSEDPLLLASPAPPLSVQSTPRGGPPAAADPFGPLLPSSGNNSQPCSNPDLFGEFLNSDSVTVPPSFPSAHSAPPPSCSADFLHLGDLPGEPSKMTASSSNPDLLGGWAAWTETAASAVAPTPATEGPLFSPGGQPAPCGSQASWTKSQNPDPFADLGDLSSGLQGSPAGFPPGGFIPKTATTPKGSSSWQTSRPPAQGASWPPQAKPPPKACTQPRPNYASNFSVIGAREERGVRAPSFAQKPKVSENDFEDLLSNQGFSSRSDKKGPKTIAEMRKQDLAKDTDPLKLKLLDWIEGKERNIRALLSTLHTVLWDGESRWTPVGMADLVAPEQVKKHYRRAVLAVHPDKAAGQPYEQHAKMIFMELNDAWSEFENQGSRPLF
inactive: [2] -0.072 | [3] 0.257 | [4] 0.792 | [5] 1.31 | [6] 0.232 | [7] -0.07 | [8] -0.031 | [9] -0.238 | [10] 0.005

FCF1 (UniProt Q9Y324)
Chain of UniProt Q9Y324 (Q9Y324 whole entry, looked up): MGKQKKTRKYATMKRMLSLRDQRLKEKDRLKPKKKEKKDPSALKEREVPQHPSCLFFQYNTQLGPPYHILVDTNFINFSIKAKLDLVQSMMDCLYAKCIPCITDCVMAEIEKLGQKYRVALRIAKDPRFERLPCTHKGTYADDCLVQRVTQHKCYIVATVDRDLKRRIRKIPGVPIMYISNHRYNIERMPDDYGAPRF
inactive: [2] 0.042 | [5] 0.139 | [8] -0.119 | [9] 0.242 | [10] -0.129

FAT2 (UniProt Q9NYQ8)
inactive: [1] 0.076 | [2] -0.005 | [5] 0.006 | [7] 0.167 | [8] 0.002 | [9] 0.008 | [10] 0.354

FUNDC1 (UniProt Q8IVP5)
Chain of UniProt Q8IVP5 (Q8IVP5 whole entry, looked up): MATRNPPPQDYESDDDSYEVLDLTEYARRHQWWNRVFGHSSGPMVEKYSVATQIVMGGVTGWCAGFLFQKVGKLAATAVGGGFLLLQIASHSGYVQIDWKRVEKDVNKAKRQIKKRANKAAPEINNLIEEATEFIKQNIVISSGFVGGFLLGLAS
inactive: [1] -0.169 | [9] 0 | [10] 0.066

GREB1 (UniProt Q4ZG55)
inactive: [7] 0.046

GGA2 (UniProt Q9UJY4)
Chain of UniProt Q9UJY4 (Q9UJY4 whole entry, looked up): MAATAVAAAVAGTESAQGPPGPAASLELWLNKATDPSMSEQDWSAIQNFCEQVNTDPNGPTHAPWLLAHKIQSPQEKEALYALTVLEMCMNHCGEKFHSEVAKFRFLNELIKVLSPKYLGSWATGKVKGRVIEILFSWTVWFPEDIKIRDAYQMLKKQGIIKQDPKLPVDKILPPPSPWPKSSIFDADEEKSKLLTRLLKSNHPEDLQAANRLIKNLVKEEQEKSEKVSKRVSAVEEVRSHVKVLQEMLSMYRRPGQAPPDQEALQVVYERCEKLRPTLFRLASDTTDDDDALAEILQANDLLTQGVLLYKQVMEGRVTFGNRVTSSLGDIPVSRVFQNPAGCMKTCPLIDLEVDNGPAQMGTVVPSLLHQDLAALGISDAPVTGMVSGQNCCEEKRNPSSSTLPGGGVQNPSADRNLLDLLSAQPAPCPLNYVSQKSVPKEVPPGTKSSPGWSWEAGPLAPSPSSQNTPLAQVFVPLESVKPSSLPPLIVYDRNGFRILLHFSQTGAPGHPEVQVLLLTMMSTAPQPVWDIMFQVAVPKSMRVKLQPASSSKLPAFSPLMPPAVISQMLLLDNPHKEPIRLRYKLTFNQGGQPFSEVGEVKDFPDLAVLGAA
inactive: [1] 0.024 | [3] -0.031 | [4] 0.065 | [5] 0.075 | [6] -0.013 | [7] 0.024 | [8] 0.034 | [9] -0.003 | [10] 0.014

FCHO1 (UniProt O14526)
inactive: [3] -0.118 | [4] -0.067 | [5] -0.275 | [6] -0.127 | [7] 0.079 | [8] 0.033 | [9] -0.119 | [10] -0.003

GLIPR2 (UniProt Q9H4G4)
inactive: [1] -0.101 | [2] -0.024 | [5] -0.059 | [7] 0.031 | [8] 0.087 | [9] 0.019 | [10] 0.054

FOXO3 (UniProt O43524)
inactive: [2] 0.002 | [5] -0.14 | [7] 0 | [8] -0.013 | [9] -0.139 | [10] -0.057

FGG (UniProt P02679)
Chain of UniProt P02679 (P02679 whole entry, looked up): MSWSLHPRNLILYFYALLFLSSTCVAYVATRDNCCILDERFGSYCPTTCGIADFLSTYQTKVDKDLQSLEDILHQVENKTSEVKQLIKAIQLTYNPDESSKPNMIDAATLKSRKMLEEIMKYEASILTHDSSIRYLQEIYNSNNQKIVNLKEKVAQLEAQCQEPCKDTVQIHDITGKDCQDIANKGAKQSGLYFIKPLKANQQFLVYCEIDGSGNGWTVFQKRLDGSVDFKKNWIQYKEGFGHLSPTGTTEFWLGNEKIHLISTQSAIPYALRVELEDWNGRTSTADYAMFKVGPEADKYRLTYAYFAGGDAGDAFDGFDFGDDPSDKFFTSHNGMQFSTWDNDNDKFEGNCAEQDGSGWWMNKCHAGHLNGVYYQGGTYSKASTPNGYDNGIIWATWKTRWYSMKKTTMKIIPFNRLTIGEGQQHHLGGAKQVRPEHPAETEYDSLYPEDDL
inactive: [2] 0.165 | [8] -0.018 | [9] 0.127

HNRNPUL1 (UniProt M0R247)
inactive: [3] 0.061 | [4] -0.13 | [5] 0.206 | [6] 0.025 | [7] -0.024 | [9] 0.259

HNRNPK isoform 3 (UniProt P61978)
inactive: [1] 0.003 | [2] -0.18 | [3] -0.115 | [4] -0.022 | [5] 0.021 | [6] 0.143 | [8] -0.002 | [10] -0.101

FEN1 (UniProt P39748)
inactive: [1] 0.02 | [2] 0.23 | [3] -0.149 | [4] 0.053 | [6] -0.05 | [7] 0.16 | [8] 0.164 | [9] -0.274 | [10] 0.314
